# Assay results from PubChem BioAssay (Tox21).
# Records with an inconclusive call do not appear. Where a call stands in place of a potency, no number is given. Calls of active or inactive are those of the source. Calls come from the whole dose curve; as a rule, active = well fitted cell-killing curve with a large enough effect in the repeat runs; inconclusive = weak or mixed curves; inactive = no such curve, though single readings can be large or run the other way.
# Assay: qHTS assay to identify small molecule antagonists of the peroxisome proliferator-activated receptor delta (PPARd) signaling pathway - cell viability counter screen (AID 743213); note: nearly all actives have a fitted effect of over 50% in size
# Conditions: PPARd-bla HEK293H viability, CellTiter-Glo luminescence, 17 h; series mostly up to 62 µM
# Text: U.S. Tox21 Program National Center for Advancing Translational Sciences [NCATS] NIH Chemical Genomics Center [NCGC] U.S. Environmental Protection Agency [EPA] National Institutes of Environmental Health Sciences [NIEHS] National Toxicology Program [NTP] U.S. Food and Drug Administration [FDA] Tox21 Assay Overview: The peroxisome proliferator-activated receptors (PPARs) are lipid-activated transcription factors of the nuclear receptor superfamily with three distinct subtypes namely PPAR alpha, PPAR delta (PPARd) and PPAR gamma. All these subtypes heterodimerizes with Retinoid X receptor (RXR) and have different physiological functions. […] To identify the compounds that inhibit PPAR-delta signaling, GeneBLAzer PPAR delta UAS-bla HEK293H cell line (Invitrogen, Carlsbad, CA, USA) containing a beta-lactamase reporter gene under the control of an Upstream Activator Sequence (UAS) was used to screen the Tox21 compound library. The cytotoxicity of the Tox21 compound library against the PPARd-bla cell line was tested in parallel by measuring the cell viability using CellTiter-Glo assay (Promega, Madison, WI) in the same wells.
# Tox21 Assay Protocol Summary: PPARd-bla cells were dispensed at 3000 cells/5uL/well in 1536-well black wall/clear bottom plates using a Multidrop Combi (Thermo Fisher Scientific, Waltham, MA) dispenser. After the assay plates were incubated at 37 C and 5% CO2 for 5 h, 23 nL of compounds dissolved in DMSO, positive controls or DMSO only was transferred to the assay plate by a Pintool station (Kalypsys, San Diego, CA), followed by addition of 1ul L165041 (300 nM, final concentration in the wells). The assay plates were incubated at 37 C for 17 h, and then 1 uL of LiveBLAzerTM B/G FRET substrate was added using a Bioraptr Flying Reagent Dispenser (FRD) workstation (Beckman Coulter, Indianapolis, IN, USA). The assay plates were incubated at room temperature for 2 h and fluorescence intensity was measured by an Envision plate reader (PerkinElmer, Shelton, CT). For cell viability readout that measures cytotoxicity, 3 ul/well of CellTiter-Glo reagent was added into the assay plates using a Bioraptr FRD. After 30 min incubation at room temperature, the luminescence intensity in the plates was measured using a ViewLux plate reader (PerkinElmer).
# Potency is the fitted concentration of half-maximal effect.
SMILES,Potency,"viability change, negative = cytotoxic"
Cc1c2ccccc2c(C)c2c1ccc1ccccc12,21.9 µM (active),
CC(C)CCCCCOC(=O)CCS,inactive,
O=[N+]([O-])c1ccc(F)c(Cl)c1,inactive,
CCOc1ccc2ccccc2c1C(=O)N[C@@H]1C(=O)N2[C@@H]1SC(C)(C)[C@@H]2C(=O)O,inactive,
Clc1sc(Cl)c(Cl)c1Cl,inactive,
CCCCCCCCCCC[C@@H](C[C@@H]1OC(=O)[C@H]1CCCCCC)OC(=O)[C@H](CC(C)C)NC=O,inactive,
CCn1c2ccccc2c2cc([N+](=O)[O-])ccc21,inactive,
NC(=O)c1cccc([N+](=O)[O-])c1,inactive,
c1ccc(C(O[C@@H]2CCCN(CCc3ccc4c(c3)OCO4)C2)c2ccccc2)cc1,inactive,
CC(C(=O)O)c1ccc2c(c1)[nH]c1ccc(Cl)cc12 (stereo not given),inactive,
C=C(C)c1cccc(C(=C)C)c1,inactive,
Cc1cc(C(C)(C)C)cc(C)c1CC1=NCCN1,inactive,
O=[N+]([O-])c1ccc(O)cc1C(F)(F)F,inactive,
O=C1CCc2ccc(OCCCCN3CCN(c4cccc(Cl)c4Cl)CC3)cc2N1,13.3 µM (active),
O=c1[nH]c2ccccc2n1CCCN1CCN(C(c2ccccc2)c2ccccc2)CC1,inactive,
CCCC(=O)OC(C)(C)Cc1ccccc1,inactive,
O=C(/C=C/c1ccccc1)OC/C=C/c1ccccc1,inactive,
Cc1ccc(C(=O)O)cc1,inactive,
O=C(O)CN(CCN(CC(=O)O)CC(=O)O)CC(=O)O,,5.49% [at 2.83 µM] (inactive)
CC1=Nc2ccccc2C1(C)C,inactive,

SMILES,Potency,"viability change, negative = cytotoxic"
COC1=C(OC)C(=O)C(CCCCCCCCCCO)=C(C)C1=O,inactive,
c1cnccn1,inactive,
CCCCOC(=O)CO,inactive,
O=C(O)c1cc(=O)c2ccccc2o1,inactive,
CC1=CCC(=C(C)C)CC1,inactive,
ClCCl,inactive,
O=C(O)O,2.37 µM (active),
C#C[C@]1(O)CC[C@H]2[C@@H]3[C@H](C)CC4=C(CCC(=O)C4)[C@H]3CC[C@@]21C,inactive,
C=C(C)C(=O)OCCCCCCCCCC,39.2 µM (active),
CCC(=O)C(=O)CC,inactive,
CCC(COC(=O)CCS)(COC(=O)CCS)COC(=O)CCS,inactive,
CC[N+](CC)(CC)CCOC(=O)C(C1CCCC1)C1CCCC1,inactive,
O=C1CCCCCCCCCCCCCCCO1,inactive,
C#CC1(O)CC[C@H]2[C@@H]3CCC4=CCCC[C@@H]4[C@H]3CC[C@@]21C (stereo not given in full),26.6 µM (active),
OC[C@H]1O[C@H](O[C@H]2O[C@H](CO)[C@@H](O)[C@H](O)[C@H]2O)[C@H](O)[C@@H](O)[C@@H]1O,inactive,
CCCCCCCCCCCCOC(=O)c1ccc(O)cc1,inactive,
C[C@@H](O)[C@H](N)C(=O)O,inactive,
CC1(C)CCC[C@]2(C)[C@H]3CCO[C@]3(C)CC[C@@H]12,inactive,
COc1cccc2c1C(=O)c1c(O)c3c(c(O)c1C2=O)C[C@@](O)(C(C)=O)C[C@@H]3O[C@H]1C[C@H](N)[C@H](O)[C@H](C)O1,43.9 µM (active),
COc1ccc(-c2coc3cc(O)ccc3c2=O)cc1,inactive,
